Of roughly 7,900 targets only a part is listed; those with a hit were picked by preference. About 0.6% of all pairs of compound and target were hits.
What was measured:
Test in all cases: log2 fold change, soluble protein after heating vs DMSO (PISA); higher = thermal stabilisation; K562 cells, 10 uM, 30 min; active = over 0.2 and 3.5 SD of the protein, either way, in both replicates (recomputed)
[1] = compound: C1=CC=C(C=C1)[C@H](COC2=CC3=C(C=C2)NC(=O)N3)NC(=O)C4=CC=CN(C4=O)CC5=CC(=C(C=C5)F)F
Procedure, shortened: (§1)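 K562 cells (2×10^6 cells/mL) were treated with 10 μM compound for 30 min, and aliquots were heated for 3 min over 48°C-58°C. Pooled aliquots were extracted in PBS with 0.5% NP-40 at 4°C, and the supernatant after 21,000xg for 90 min was measured by TMTpro 16plex LC-MS/MS with channel sums equalised. Reported thermal stability, relative to control samples and from duplicates, is a log2 fold change.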

[2] = compound: CC1=C(SC2=C1C(=N[C@H](C3=NN=C(N32)C)CC(=O)N)C4=CC=C(C=C4)Cl)C
Procedure, shortened: as §1

[3] = compound: CC1=C2C(=CC=C1)N=C(N(C2=O)C3=CC=CC=C3C)CN4C=NC5=C(N=CN=C54)N
Procedure, shortened: as §1

[4] = compound: Cc1sc2c(c1C)C(c1ccc(Cl)cc1)=N[C@@H](CC(=O)OC(C)(C)C)c1nnc(C)n1-2
Procedure, shortened: as §1

[5] = compound: c1ccc([C@@H]2C[C@H]2NC2CCNCC2)cc1
Procedure, shortened: as §1

Measured: log2 fold change

QRSL1 (UniProt Q9H0R6)
UniProt Q9H0R6, sequence (Q9H0R6 whole entry, looked up): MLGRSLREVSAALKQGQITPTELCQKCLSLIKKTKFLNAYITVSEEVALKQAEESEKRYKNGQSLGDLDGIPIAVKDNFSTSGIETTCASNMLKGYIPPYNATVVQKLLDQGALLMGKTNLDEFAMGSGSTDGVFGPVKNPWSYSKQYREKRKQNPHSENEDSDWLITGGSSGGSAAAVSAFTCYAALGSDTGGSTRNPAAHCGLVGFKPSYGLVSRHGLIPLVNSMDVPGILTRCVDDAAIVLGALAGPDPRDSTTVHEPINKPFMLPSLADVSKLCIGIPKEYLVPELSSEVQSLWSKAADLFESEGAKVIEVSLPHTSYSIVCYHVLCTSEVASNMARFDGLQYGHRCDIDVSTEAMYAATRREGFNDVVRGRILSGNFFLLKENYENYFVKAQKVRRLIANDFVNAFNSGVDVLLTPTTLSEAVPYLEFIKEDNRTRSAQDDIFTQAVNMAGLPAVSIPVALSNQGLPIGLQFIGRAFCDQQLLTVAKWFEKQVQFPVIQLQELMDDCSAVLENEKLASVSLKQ
inactive: [1] -0.01 | [2] 0.142 | [3] 0.147 | [4] 0.05 | [5] 0.041

PRPF3 (UniProt O43395)
UniProt O43395, sequence (O43395 whole entry, looked up): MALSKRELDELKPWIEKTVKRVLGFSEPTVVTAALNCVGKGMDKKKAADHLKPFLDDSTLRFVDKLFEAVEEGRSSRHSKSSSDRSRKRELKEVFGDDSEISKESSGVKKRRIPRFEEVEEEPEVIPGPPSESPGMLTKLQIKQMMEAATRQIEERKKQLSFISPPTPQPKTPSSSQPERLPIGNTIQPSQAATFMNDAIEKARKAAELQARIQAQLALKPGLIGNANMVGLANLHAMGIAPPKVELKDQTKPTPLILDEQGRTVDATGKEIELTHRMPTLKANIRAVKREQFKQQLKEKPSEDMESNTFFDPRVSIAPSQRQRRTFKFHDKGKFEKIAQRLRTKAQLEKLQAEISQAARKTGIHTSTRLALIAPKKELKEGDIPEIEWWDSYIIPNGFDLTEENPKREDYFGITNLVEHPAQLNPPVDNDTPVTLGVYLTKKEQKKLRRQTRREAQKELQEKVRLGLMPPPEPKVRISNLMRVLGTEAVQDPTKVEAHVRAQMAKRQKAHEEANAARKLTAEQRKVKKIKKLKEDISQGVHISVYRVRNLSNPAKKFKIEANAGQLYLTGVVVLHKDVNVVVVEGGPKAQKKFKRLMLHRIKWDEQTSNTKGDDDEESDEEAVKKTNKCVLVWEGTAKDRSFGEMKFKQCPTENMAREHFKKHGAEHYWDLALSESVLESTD
inactive: [1] -0.09 | [2] -0.208 | [3] 0.08 | [4] -0.017 | [5] 0.115

PRPF4B (UniProt Q13523)
UniProt Q13523, sequence (Q13523 whole entry, looked up): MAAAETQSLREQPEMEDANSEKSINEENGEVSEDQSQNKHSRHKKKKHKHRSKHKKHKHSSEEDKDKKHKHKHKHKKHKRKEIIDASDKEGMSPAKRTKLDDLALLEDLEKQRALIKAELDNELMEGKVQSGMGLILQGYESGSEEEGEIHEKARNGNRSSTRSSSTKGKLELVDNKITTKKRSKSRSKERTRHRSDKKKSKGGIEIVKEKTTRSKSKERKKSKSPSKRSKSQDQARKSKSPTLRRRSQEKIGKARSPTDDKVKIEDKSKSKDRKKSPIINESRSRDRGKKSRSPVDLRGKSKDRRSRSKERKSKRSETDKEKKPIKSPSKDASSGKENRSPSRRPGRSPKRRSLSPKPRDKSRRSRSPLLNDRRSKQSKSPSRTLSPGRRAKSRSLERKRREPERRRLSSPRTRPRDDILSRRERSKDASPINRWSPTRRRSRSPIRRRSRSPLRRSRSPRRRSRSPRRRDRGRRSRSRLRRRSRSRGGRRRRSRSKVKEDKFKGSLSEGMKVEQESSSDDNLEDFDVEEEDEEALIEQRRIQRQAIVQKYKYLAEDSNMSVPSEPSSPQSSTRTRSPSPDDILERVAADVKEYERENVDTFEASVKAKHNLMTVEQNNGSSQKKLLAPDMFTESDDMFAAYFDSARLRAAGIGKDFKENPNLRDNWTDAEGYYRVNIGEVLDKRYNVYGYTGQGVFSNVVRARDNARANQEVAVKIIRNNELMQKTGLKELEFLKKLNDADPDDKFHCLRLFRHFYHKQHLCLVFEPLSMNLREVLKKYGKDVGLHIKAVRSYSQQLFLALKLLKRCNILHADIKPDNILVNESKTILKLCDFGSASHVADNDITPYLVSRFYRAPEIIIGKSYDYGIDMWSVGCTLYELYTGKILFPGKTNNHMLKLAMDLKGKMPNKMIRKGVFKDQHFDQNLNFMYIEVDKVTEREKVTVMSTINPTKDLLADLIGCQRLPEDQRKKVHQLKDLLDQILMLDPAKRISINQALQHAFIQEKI
inactive: [1] 0.118 | [2] -0.098 | [3] 0 | [4] 0.109 | [5] 0.168

PAK4 (UniProt O96013)
inactive: [1] -0.005 | [2] 0.045 | [3] 0.102 | [4] -0.02 | [5] -0.016

PECAM1 (UniProt P16284)
inactive: [1] 0.063 | [2] 0.138 | [3] 0.014 | [4] -0.06 | [5] 0.047

PGGHG (UniProt Q32M88)
UniProt Q32M88, sequence (Q32M88 whole entry, looked up): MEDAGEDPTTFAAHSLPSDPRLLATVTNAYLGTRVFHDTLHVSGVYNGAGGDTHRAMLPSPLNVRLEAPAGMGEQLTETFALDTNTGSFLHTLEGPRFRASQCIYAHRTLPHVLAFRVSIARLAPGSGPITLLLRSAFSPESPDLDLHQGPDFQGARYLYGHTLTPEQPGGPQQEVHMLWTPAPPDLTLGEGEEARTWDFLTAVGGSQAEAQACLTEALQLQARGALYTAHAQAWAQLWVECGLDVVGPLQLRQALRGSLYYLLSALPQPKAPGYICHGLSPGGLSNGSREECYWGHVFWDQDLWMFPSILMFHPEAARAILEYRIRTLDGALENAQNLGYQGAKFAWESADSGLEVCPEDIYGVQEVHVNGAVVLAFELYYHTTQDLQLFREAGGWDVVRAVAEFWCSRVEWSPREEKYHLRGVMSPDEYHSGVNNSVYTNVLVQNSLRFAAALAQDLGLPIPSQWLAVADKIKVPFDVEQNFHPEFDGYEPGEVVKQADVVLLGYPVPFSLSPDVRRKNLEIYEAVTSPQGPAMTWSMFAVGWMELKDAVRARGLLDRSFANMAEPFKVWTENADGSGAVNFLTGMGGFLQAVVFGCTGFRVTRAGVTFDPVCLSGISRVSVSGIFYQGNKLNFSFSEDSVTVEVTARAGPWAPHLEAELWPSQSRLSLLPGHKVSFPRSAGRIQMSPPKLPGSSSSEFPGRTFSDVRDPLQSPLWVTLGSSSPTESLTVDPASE
inactive: [1] -0.052 | [2] -0.09 | [3] -0.088 | [4] -0.084 | [5] 0.213

PPP2R5C isoform 4 (UniProt Q13362)
UniProt Q13362, sequence (Q13362 whole entry, looked up): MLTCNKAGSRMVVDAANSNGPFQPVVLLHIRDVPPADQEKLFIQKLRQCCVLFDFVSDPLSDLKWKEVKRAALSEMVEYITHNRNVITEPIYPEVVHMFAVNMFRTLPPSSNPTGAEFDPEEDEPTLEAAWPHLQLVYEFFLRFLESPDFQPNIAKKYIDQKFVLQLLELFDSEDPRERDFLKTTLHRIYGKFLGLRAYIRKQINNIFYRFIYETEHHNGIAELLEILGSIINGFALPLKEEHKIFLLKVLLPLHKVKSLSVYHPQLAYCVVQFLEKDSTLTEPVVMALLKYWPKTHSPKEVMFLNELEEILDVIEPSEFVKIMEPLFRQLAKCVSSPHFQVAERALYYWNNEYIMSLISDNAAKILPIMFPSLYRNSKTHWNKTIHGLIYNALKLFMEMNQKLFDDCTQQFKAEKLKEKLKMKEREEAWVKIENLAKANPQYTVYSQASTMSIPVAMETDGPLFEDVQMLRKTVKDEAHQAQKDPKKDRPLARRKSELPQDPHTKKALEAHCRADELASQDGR
inactive: [1] -0.03 | [2] -0.003 | [3] 0.117 | [4] -0.019 | [5] 0.012

PRKAR2A (UniProt P13861)
UniProt P13861, sequence (P13861 whole entry, looked up): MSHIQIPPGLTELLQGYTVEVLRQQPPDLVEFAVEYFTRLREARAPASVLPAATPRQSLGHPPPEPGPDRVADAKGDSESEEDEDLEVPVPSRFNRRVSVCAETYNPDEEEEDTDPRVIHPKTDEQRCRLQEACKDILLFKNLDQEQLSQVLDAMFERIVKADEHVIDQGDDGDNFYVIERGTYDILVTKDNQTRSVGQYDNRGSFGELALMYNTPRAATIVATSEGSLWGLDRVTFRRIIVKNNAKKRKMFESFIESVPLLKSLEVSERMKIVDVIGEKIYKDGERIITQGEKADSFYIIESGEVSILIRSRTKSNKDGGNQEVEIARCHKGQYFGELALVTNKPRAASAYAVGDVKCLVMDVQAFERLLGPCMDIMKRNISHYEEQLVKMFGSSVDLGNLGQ
inactive: [1] 0.044 | [2] 0.046 | [3] 0.054 | [4] 0.018 | [5] -0.003

PLK1 (UniProt P53350)
UniProt P53350, sequence (P53350 whole entry, looked up): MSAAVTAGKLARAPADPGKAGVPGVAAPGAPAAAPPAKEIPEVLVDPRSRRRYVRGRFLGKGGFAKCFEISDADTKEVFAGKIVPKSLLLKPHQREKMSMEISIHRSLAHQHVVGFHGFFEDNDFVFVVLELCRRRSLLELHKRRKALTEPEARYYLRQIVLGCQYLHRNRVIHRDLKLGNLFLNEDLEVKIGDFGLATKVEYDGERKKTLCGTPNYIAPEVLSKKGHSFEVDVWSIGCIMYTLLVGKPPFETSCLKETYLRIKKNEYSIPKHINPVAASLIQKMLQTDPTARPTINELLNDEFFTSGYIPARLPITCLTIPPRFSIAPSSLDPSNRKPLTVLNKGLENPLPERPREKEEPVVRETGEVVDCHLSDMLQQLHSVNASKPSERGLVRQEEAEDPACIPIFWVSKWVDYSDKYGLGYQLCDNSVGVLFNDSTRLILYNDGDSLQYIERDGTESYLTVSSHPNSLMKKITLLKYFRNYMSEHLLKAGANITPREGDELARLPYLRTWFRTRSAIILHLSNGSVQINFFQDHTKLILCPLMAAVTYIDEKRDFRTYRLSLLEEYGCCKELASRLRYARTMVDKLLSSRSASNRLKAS
inactive: [1] 0.02 | [2] 0.037 | [3] 0.019 | [4] -0.012 | [5] 0.007

From the supplement of paper PMC10849652
